The results in this text go back to PubChem BioAssay.

For part of these data: Entries with a potency or affinity are not part of this list. Results filed as inconclusive are left out. Activity calls are given as the source filed them.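 How the source made its calls, unless noted: active means falling signal with fitted half-maximal potency no higher than twice the top valid tested dose; inconclusive means poor fit quality, or flat fit spanning -70% to -30%; inactive means potency over limit, rising signal, or flat fit inside 30%.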

The nature of test [1]: Cryptococcus neoformans growth inhibition, dose response, Alamar Blue, cherry-picks (AID 686998).
Test [2] is described as follows: inducers of Cryptococcus neoformans cell lysis, dose response, AK release luminescence, cherry-picks (AID 687000;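 active means fitted dose curve reaches 40% lysis signal rise at or below the highest valid concentration tested for that sample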;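 further: luminescent detection of adenylate kinase leaking from lysed yeast; 0% = median neutral control signal and 100% = double that signal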).
The nature of test [3]: HepG2 cell cytotoxicity, dose response, cytotoxicity control, cherry-picks, set 2 (AID 687002;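 active means a dose-response fit showing signal loss, with half-maximal concentration no higher than twice the top tested dose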).
Test [4] in a line: binders of probe aFSTL3 on microarray, primary screen, stem cell growth factor project, biochemical, small-molecule microarray, fluorescence 635/667 (AID 1064).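 Further: measures binding of the biotinylated anti-FSTL3 antibody to printed compounds.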 Conditions: higher = more signal.
Test [5] is described as follows: binders from COS7 lysate, DM2A8 probe, primary screen, torsin A project, cell lysate, small-molecule microarray, fluorescence 635/667 (AID 1065). Conditions: higher = more signal, COS7 lysate expressing mutant human TOR1A.
Test [6] is described as follows: binders of probe aFGF2 on microarray, primary screen, stem cell growth factor project, biochemical, small-molecule microarray, fluorescence 635/667 (AID 1067).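 Further: measures binding of biotinylated aFGF2 protein to printed compounds on slides; z-score merges feature fluorescence and signal-to-noise across triplicate slides.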 Conditions: higher = more signal.
Test [7] in a line: binders of probe aFGF10 on microarray, primary screen, stem cell growth factor project, biochemical, small-molecule microarray, fluorescence 635/667 (AID 1071).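 Further: score merges 667 nm spot intensity and signal to noise from triplicate slides.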 Conditions: higher = more signal.
Test [8] deals with Neurogenic locus notch homolog protein 2 (Homo sapiens) (UniProt Q04721). Briefly: Notch2 binders on small-molecule microarrays, primary screen, biochemical, small-molecule microarray, 635 nm fluorescence, stem cell growth factors (AID 1073). Conditions: Notch2 binding, higher = more signal.
For test [9], the target named is Pro-neuregulin-1, membrane-bound isoform (Homo sapiens) (UniProt Q02297). Briefly: NRG1 binders on small-molecule microarrays, primary screen, psychiatric disease protein project, biochemical, small-molecule microarray, fluorescence 635/667 (AID 1075).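 Further: score combines 667 nm spot fluorescence with signal to noise.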 As to conditions: NRG1 binding, 635 nm fluorescence, higher = more signal.
The subject of test [10] is Neuregulin-1 EGF-like domain. In words: binders of neuregulin-1 EGF-like domain, primary screen, biochemical, small-molecule microarray, 635 nm fluorescence (AID 1081).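 Further: binding of the protein to compounds printed on small-molecule microarray slides.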 As to conditions: small-molecule microarray binding, higher = more signal.
The nature of test [11]: FRG1 promoter luciferase signal modulators, primary screen, FRG1 inhibition for FSHD, cell-based, C2C12 myotubes, firefly/Renilla luciferase, luminescence (AID 1084). As to conditions: higher = more signal, called active from +8 up or from −8 down.
Test [12] is described as follows: binders of probe aFST on microarray, primary screen, stem cell growth factor project, biochemical, small-molecule microarray, fluorescence 635/667 (AID 1086).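 Further: score merges 667 nm fluorescence with signal-to-noise of each printed compound spot.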 Conditions: higher = more signal.
Test [13] in a line: binders of probe aHhip on microarray, primary screen, stem cell growth factor project, biochemical, small-molecule microarray, fluorescence 635/667 (AID 1087).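 Further: score merges spot fluorescence at 667nm with spot signal to noise ratio.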 As to conditions: higher = more signal.
Test [14] deals with PRMT1 (protein arginine N-methyltransferase 1). Briefly: PRMT1 binders on small-molecule microarrays, primary screen, biochemical, small-molecule microarray, 635 nm fluorescence (AID 1088).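 Further: binding of Prmt1 protein to compounds spotted on small-molecule microarray slides.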 As to conditions: small-molecule microarray binding, higher = more signal.
A short description of test [15]: yeast growth modulation, basal conditions, primary screen, YJM789 clinical isolate, OD600, 24 h (AID 1089).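 Further: growth of clinical yeast isolate S. cerevisiae YJM 789 seeded 1000 cells per well.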 Conditions: S. cerevisiae YJM789 growth, higher = more signal, called active from +8 up or from −8 down.
A short description of test [16]: fission yeast growth modulation, primary screen, strain 972, OD600, 24 h, no modulator (AID 1090).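 Further: basal condition with compound alone and no growth modifier present.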 As to conditions: S. pombe 972 growth, higher = more signal, called active from +8 up or from −8 down.
A short description of test [17]: S. cerevisiae growth modulation with rapamycin, primary screen, strain BY4716, OD600, 96 h (AID 1091). Conditions: higher = more signal, called active from +8 up or from −8 down.
For test [18], the target named is Torsin-1A-interacting protein 2 (Homo sapiens) (UniProt Q8NFQ8). Briefly: LULL1 binders on small-molecule microarray, primary screen, cell lysate, human LULL1 lysate, 635/667 nm fluorescence (AID 1092).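 Further: score merges per-feature 667 nm fluorescence with signal-to-noise.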 As to conditions: hLULL1 lysate binding, 635 nm fluorescence, higher = more signal.
Test [19] can be described thus: E. coli growth modulation, two-sided OD650, primary screen, E. coli filamentation project, strain DRC41, 24 h (AID 1093).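 Further: MC1000 strain lacking acrAB efflux and sulA so SOS filamentation is blocked.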 As to conditions: OD650, 24 h, higher = more signal, called active from +8 up or from −8 down.
A short description of test [20]: small-molecule microarray binders of probe aLefty2, primary screen, biochemical, biotinylated probe, 635/667 nm fluorescence (AID 1094).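 Further: score merges spot fluorescence near 667 nm with spot signal-to-noise ratio.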 Conditions: higher = more signal.

Torsin-1A-interacting protein 2 (Homo sapiens), sequence (Q8NFQ8 whole entry, looked up): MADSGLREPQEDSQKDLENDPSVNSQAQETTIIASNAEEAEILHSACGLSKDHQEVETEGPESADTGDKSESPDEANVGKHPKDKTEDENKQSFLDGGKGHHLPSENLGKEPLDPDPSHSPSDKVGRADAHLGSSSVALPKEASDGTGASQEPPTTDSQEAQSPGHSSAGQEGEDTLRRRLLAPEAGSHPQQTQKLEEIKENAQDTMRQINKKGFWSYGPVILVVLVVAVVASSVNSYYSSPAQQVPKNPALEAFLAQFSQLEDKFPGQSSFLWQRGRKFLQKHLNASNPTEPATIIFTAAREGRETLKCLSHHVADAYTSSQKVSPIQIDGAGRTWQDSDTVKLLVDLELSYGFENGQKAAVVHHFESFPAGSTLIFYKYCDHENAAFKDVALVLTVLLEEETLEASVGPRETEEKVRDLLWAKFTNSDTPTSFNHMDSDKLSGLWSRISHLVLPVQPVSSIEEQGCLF
Neurogenic locus notch homolog protein 2 (Homo sapiens), sequence (Q04721 whole entry, looked up, canonical isoform): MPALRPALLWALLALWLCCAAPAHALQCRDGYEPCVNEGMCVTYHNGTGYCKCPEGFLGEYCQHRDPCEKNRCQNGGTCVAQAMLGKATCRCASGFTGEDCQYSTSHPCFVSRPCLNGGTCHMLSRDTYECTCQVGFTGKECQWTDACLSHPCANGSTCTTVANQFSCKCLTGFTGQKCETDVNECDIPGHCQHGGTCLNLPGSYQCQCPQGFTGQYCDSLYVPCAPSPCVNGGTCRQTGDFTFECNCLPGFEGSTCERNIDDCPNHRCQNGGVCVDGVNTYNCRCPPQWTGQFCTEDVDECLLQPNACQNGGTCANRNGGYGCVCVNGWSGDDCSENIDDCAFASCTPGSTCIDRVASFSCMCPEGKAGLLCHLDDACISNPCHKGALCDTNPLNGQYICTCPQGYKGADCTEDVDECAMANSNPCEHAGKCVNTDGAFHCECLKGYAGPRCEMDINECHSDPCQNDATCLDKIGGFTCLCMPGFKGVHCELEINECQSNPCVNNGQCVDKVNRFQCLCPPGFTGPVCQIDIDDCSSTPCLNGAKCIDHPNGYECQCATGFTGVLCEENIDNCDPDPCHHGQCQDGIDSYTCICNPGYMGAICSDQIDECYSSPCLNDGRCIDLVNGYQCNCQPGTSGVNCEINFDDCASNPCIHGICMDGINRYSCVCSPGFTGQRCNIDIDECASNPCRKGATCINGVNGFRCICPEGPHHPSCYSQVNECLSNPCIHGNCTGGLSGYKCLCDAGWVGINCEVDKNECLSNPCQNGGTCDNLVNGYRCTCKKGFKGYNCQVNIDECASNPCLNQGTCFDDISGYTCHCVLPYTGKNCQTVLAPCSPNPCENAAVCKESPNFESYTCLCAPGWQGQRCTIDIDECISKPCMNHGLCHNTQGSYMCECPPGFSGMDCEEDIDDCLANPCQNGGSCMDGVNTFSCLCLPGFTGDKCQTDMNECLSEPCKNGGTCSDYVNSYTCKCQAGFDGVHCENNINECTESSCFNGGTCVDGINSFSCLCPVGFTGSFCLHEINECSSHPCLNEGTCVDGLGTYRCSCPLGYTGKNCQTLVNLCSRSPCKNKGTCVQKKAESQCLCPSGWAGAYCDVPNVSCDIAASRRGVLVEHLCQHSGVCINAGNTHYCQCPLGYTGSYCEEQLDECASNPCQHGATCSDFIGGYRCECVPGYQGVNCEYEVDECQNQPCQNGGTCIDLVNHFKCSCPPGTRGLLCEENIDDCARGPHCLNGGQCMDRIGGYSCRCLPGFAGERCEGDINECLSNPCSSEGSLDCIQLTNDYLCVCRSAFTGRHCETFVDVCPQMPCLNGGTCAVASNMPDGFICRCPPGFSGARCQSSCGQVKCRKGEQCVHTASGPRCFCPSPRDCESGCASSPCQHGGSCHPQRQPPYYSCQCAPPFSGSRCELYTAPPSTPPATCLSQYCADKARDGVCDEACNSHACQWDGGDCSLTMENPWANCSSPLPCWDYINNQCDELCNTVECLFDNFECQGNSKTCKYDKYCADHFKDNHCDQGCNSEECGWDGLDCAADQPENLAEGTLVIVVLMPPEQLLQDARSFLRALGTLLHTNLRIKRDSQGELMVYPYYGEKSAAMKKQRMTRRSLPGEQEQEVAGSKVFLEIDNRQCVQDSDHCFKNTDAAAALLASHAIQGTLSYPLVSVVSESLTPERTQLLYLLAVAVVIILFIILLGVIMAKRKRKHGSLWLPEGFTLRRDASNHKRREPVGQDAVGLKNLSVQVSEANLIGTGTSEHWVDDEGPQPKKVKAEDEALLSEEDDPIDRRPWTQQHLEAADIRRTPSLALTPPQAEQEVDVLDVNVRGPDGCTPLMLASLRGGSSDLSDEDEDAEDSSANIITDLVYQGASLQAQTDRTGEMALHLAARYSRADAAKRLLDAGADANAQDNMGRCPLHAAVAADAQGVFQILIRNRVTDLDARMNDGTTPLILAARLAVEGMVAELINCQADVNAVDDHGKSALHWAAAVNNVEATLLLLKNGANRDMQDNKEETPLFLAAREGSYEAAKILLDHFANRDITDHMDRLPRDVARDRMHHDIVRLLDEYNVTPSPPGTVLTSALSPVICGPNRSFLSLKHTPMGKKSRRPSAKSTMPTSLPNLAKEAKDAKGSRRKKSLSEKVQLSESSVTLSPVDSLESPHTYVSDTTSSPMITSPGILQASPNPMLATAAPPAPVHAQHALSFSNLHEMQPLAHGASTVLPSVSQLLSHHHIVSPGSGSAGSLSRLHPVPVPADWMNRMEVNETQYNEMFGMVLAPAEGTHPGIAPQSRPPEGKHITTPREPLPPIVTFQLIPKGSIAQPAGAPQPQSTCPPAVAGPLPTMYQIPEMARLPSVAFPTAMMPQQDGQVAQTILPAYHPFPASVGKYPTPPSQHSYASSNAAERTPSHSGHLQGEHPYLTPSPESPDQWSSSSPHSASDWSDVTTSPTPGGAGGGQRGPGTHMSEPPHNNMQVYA
Pro-neuregulin-1, membrane-bound isoform (Homo sapiens), sequence (Q02297 whole entry, looked up, the tested form may be a part, canonical isoform): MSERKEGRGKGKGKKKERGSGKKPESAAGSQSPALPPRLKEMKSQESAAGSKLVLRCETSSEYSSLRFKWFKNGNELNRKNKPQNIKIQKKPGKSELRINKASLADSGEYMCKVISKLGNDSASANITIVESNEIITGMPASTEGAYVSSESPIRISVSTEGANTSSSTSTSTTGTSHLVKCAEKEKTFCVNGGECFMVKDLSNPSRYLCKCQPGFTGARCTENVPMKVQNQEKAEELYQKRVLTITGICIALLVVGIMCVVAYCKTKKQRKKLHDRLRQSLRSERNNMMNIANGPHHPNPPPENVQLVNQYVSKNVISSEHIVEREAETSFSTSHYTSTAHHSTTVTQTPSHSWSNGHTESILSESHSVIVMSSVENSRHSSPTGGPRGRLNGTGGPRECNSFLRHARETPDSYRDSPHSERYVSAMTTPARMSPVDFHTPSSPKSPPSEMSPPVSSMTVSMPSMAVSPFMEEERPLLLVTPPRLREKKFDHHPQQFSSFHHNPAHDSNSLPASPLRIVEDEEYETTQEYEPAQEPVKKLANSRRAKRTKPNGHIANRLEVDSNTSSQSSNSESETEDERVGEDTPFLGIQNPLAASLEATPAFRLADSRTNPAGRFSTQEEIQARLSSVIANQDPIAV

Regarding `CN1C(=O)c2cc(NC(=O)Nc3ccc(Cl)cc3)ccc2OC[C@H]2O[C@@H](CC(=O)NCCN3CCCCC3)CC[C@@H]21`, the result in [1], in [2] and in [3] was inactive.

Regarding `CN(C[C@H]1N[C@@H](CO)[C@H]1c1ccc(-c2cccc(F)c2)cc1)S(C)(=O)=O`, the compound was called inactive in test [1] and in test [2].

For the compound `Cc1ccc(N2C(=O)c3ccccc3[C@](C)(C(=O)NCC(F)(F)F)[C@@H]2c2ccc(CO)cc2)nc1`, the composite z-score in test [4] was 1.36; in test [5], -0.769; in [6], -0.128; in [7] it was -1.14; in [8], -1.22; in [9], 1.64. Further, the composite z-score was 0.0042 in test [10]; -0.413 in test [12]; -0.0423 in test [13]; -0.973 in [14]; -0.916 in test [18]; -0.0741 in [20]. Also, the z-score in [11] was 0.0677 (inactive); in test [15], -0.625 (inactive); in test [16], -0.972 (inactive); in [17], -0.286 (inactive); in test [19] it was 1.1 (inactive).

For `CN1C(=O)c2cc(NC(=O)NC3CCCC3)ccc2OC[C@H]2O[C@@H](CC(=O)NC3CCC3)CC[C@@H]21`, the outcome in [1], in test [2] and in test [3] was inactive.

Consider `N#Cc1ccc(-c2ccc3c(c2)[C@H]2[C@H](CCN2C(=O)Cc2ccccc2)[C@@H](CO)N3)cc1`, for which the outcome in [1], in test [2] and in test [3] was inactive.

With `O=c1n(-c2ccccc2)c(=O)n2n1CC(COc1ccccc1)=C1[C@@H](CCc3ccccc3)OB(O)C[C@@H]12`, the composite z-score was -0.62 in test [4]; -0.128 in test [5]; -0.031 in [6]; 0.96 in test [7]; 0.893 in test [8]; 0.97 in test [9]. The composite z-score in test [10] was 0.706; in [12], 0.642; in [13], 0.0524; in test [14] it was 1.42; in test [18], 1.39; in [20] it was -0.133. Besides, the z-score is -4.24 (inactive) in [11]; 0.173 (inactive) in test [15]; -3.03 (inactive) in test [16]; -1.44 (inactive) in [17]; 1.92 (inactive) in test [19].

As to `C#CCOc1ccc(C[C@H]2C(=O)O[C@H](Cc3ccccc3)[C@H](/C=C/C3CC3)N2CC#C)cc1`, the composite z-score in [4] was 0.372; in test [5], 0.259; in test [6] it was -0.14; in [7], -0.118; in test [8] it was -0.487; in [9] it was -0.13. For the same compound, the composite z-score in [10] is 0.141; in test [12] it was -0.652; in test [13], -0.0074; in test [14], -0.746; in [18] it was 0.408; in test [20] it was -0.139. For the same compound, the z-score in [11] is -4.41 (inactive); in test [15], 1.35 (inactive); in test [16], -0.795 (inactive); in test [17] it was 0.519 (inactive); in test [19] it was 2.04 (inactive).

Regarding `NC(=O)N1C(=O)C2C(C1=O)C1C=C(c3ccc(CO)cc3)C2C(C2CC2)N1Cc1cc2c(cc1Br)OCO2` (stereo not given), the composite z-score in test [4] is 0.567; in test [5], 0.778; in test [6], -0.105; in [7], -0.277; in [8], -0.204; in test [9], 0.976. For the same compound, the composite z-score in test [10] was 0.887; in test [12], 0.0417; in [13] it was -0.0237; in test [14], 0.364; in test [18], 1.86; in [20], 0.0834. For the same compound, the z-score in test [11] is -2.01 (inactive); in test [15], -0.779 (inactive); in test [16], -3.29 (inactive); in test [17], -1.32 (inactive); in test [19] it was 1.19 (inactive).

With `O=C1O[C@H](c2ccccc2)[C@H](c2ccccc2)N2[C@H]1[C@@H](C(=O)Nc1nc3ccccc3s1)[C@]1(C(=O)Nc3ccc(C#CCCO)cc31)[C@H]2c1ccccc1OCCO`, the composite z-score is -0.246 in [4]; 1.25 in test [5]; -0.038 in test [6]; 0.502 in test [7]; 1.35 in [8]; 1.69 in test [9]. Also, the composite z-score came out at 1.06 in test [10]; 0.599 in test [12]; 0.0757 in test [13]; 1.47 in [14]; 2.85 in [18]; 0.0459 in test [20]. In addition, the z-score was -1.51 (inactive) in [11]; 0.764 (inactive) in test [15]; -1.98 (inactive) in test [16]; 2.62 (inactive) in [17]; 2.96 (inactive) in test [19].

As for `COc1ccc(/C=C/C(=O)c2cccc(OCC(=O)OC(C)(C)C)c2)cc1`, the composite z-score in test [4] was 0.158; in test [5] it was 0.0968; in [6] it was -0.17; in [7] it was -0.672; in [8], -0.466; in test [9], 0.421. Also, the composite z-score in test [10] was 0.284; in [12], -0.126; in test [13], -0.226; in test [14], 0.898; in test [18] it was 1.21; in [20], -0.102. The z-score in test [11] was 4.17 (inactive); in test [15], 0.0268 (inactive); in test [16] it was -2.14 (inactive); in test [17] it was 10.9 (active); in test [19] it was 0.328 (inactive).

For the compound `C[C@@H]1CN([C@@H](C)CO)C(=O)c2cc(NS(=O)(=O)c3ccc(F)cc3)ccc2O[C@@H](C)CCCCO[C@H]1CN(C)S(=O)(=O)c1ccc(F)cc1`, the outcome in test [1], in test [2] and in test [3] was inactive.

With `CC(C)CNC(=O)[C@@H]1c2ccccc2C(=O)N(Cc2ccc(OC(F)(F)F)cc2)[C@H]1c1ccc(CO)cc1`, the composite z-score in test [4] was -0.0768; in test [5] it was 0.849; in [6], -0.0095; in test [7], 0.34; in [8] it was 0.988; in [9], 1.15. Moreover, the composite z-score in [10] was 1.21; in test [12], 0.941; in test [13] it was -0.206; in [14] it was 1.54; in test [18], 3.01; in test [20], -0.0329. In addition, the z-score was -2.61 (inactive) in test [11]; -1.87 (inactive) in test [15]; -2.91 (inactive) in [16]; -1.06 (inactive) in [17]; 3.96 (inactive) in test [19].

For `[N-]=[N+]=Nc1ccccc1[C@H]1OC(c2ccc(OCCCO)cc2)=N[C@@]1(Cc1ccccc1)C(N)=O`, the composite z-score in [4] was 1.28; in test [5] it was 1.6; in test [6] it was 0.317; in test [7], 0.988; in [8], 1.42; in test [9], 1.14. Further, the composite z-score was 1.13 in test [10]; 1.42 in test [12]; 0.0053 in [13]; 1.55 in test [14]; 2.62 in test [18]; 0.789 in test [20]. The z-score in test [11] was -0.191 (inactive); in test [15], 2.87 (inactive); in test [16], -1.11 (inactive); in test [17] it was -0.321 (inactive); in test [19], 1.6 (inactive).
